D2 ag-1 = human D2 receptor agonism in beta-arrestin assay | P14416 | DiscoveRx PathHunter D2 beta-arrestin, luminescence, 90 min; 100% = 57 uM dopamine signal | activation, % (test concentration not listed) | 360,000 tested, 0.084% active | AID 624465; in the data active = activation above about 40%; inconclusive = between about 15% and that limit
Target sequence (P14416 whole entry, looked up): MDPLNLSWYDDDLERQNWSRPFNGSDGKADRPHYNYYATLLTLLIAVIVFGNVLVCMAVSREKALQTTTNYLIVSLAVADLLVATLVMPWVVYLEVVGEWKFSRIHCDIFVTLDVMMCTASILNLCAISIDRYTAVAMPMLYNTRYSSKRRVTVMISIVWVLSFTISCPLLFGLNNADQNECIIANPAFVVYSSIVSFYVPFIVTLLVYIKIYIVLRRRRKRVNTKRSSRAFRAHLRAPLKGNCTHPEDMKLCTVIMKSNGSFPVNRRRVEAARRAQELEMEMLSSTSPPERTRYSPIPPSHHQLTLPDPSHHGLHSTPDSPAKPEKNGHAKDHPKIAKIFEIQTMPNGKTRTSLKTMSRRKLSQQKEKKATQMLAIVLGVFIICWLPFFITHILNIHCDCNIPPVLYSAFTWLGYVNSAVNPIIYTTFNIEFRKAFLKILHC
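DiscoveRx PathHunter D2 beta-arrestin cells (2,100/well) attached overnight, then compound-stimulated 90 min at 37 C in HBSS/10 mM HEPES/0.1% Tween-20 buffer; beta-galactosidase complementation read by luminescence after 1 h at ambient temperature. Dopamine 57 uM final (EC100) as control.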
D2 ag-2 = activates the human D2 dopamine receptor; activation, % at 2 µM; HEK293 T-REx D2 cells, calcium flux agonist mode; AID 485358; P14416; 340,000 tested, 0.53% active;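 active = activation over 3 SD above normal in the single-dose calcium agonist read, cut at about 30% in these data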; note: 0% is about no effect
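Tetracycline-induced HEK293 T-REx cells with force-coupled D2 receptor, plated overnight at 30 C, loaded with no-wash calcium dye. After a 10 s baseline, compound was pin-added and calcium flux read kinetically for 180 s; calcium rises flagged agonists.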
D2 PAM-1 = positively modulates the human D2 dopamine receptor allosterically. potentiation, % at 10 µM. AID 485347. P14416. HEK293 T-REx D2, calcium flux, EC20 dopamine potentiation. 340,000 tested, 0.34% active;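 active = potentiation over 3 SD above the plate norm, cut at about 30% in these data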; note: 0% is about no effect
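Potentiation of an EC20 dopamine calcium response is measured in a force-coupled, tetracycline-inducible Hek293 Trex D2 line. Compound-only kinetic reads over 180 s flag agonists before dopamine addition.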
D2 antagonist = D2 dopamine receptor (human) antagonism. P14416. HEK293 TREx D2 cells, calcium flux, dopamine EC80. 340,000 tested, 2% active. inhibition, % at 10 µM; in the data active = inhibition above about 30%; inactive = below that, where a call was filed; note: 0% is about no effect
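In this primary screen, negative modulation is detected by tracking calcium flux after an EC80 dopamine challenge in inducible HEK293 T-REx D2 cells preexposed to test compound for 180 s.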
D2 PAM-2 = human D2 receptor positive allosteric modulation. P14416. DiscoveRx D2 beta-arrestin cells, luminescence, 90 min; 100% = 57 uM dopamine signal. AID 624464. 360,000 tested, 0.23% active. potentiation, % (no concentration beside the values); in the data active = potentiation above about 50%; inconclusive = mostly about 30% to 49%
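D2 cells co-treated with compound plus 50 nM dopamine (EC20) for 90 min at 37 deg C to detect potentiation. Beta-arrestin recruitment was read as enzyme-fragment luminescence after 1 h at ambient temperature. Full response was set by 57 uM dopamine.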
Active calls of the source: *; ? = inconclusive; · = no result shown. A selection: hits, their analogues and other compounds. The true share with any hit is near 2.4%.

SMILES	D2 ag-1	D2 ag-2	D2 PAM-1	D2 antagonist	D2 PAM-2
COc1ccc(NC(=O)Cn2c(=O)n(CCc3ccccc3)c(=O)c3c4c(sc32)CCCC4)cc1	·	0	1	·	·
COc1cccc(-c2nnc(SCC(=O)N(C(C)C)C(C)C)o2)c1	-2	0	31*	-1	-11
CN1CCC(Oc2ccccc2Sc2ccccc2)CC1	-3	1	-17	32*	-45
CCN1C(=O)CSc2ccc(C(=O)NCc3ccccc3OC)cc21	-1	0	34*	-5	-4
CCCCCC(C)NC(=O)c1ccoc1C (stereo not drawn)	-3	0	-14	40*	-2
CCOC(=O)CSc1nc2cc3c(cc2cc1CC)OCCO3	-5	1	75*	-13	-23
c1ccc(-c2nnc3oc(-c4cccs4)nn23)cc1	-5	·	·	·	-8
Cc1ccc(CNC(=O)c2ccc([N+](=O)[O-])o2)cc1	-14	0	-7	0	56*
COc1c(C)cccc1C(=O)Nc1ccc(-c2nc3ccccc3s2)c(Cl)c1	·	·	4	·	·
COc1ccc(NS(=O)(=O)c2cccc(C(=O)NNC(=O)c3cncc(Br)c3)c2)cc1	2	0	-7	10	3
O=C(c1ccc(N2CCOCC2)c([N+](=O)[O-])c1)N1CCN(c2ccccc2)CC1	-4	·	·	·	-2
CN(C)C(=O)c1ccc(S(=O)(=O)NCc2ccccc2Cl)s1	·	1	3	·	·
COc1cc(NC(=O)c2nn(C)c3c2CS(=O)(=O)c2ccccc2-3)cc(OC)c1	3	2	24	-15	-4
CC1(C(=O)Nc2ccc(Cl)c(Cl)c2)CCN1C(=O)Cc1ccc(-c2ccccc2)cc1 (stereo not drawn)	6	·	·	·	-13
COc1ccc(NC(=O)C2CCCO2)cc1Cl (stereo not drawn)	-2	0	-14	31*	-4
Cc1ccsc1CNC(=O)C1(C)CCCN1CC(C)C (stereo not drawn)	-6	·	·	·	-8
Cc1cccc(C(C)C)c1NC(=O)COC(=O)CN1C(=O)C2CC=CCC2C1=O (stereo not drawn)	-4	1	5	-3	-11
COCCn1c(C)cc(C(=O)COC(=O)c2ccc[nH]c2=O)c1C	0	0	4	62*	4
O=C(CCc1ccccc1)NNC(=O)Nc1ccccc1	3	-1	-5	44*	-5
O=C(Cc1ccc(-c2ccccc2)cc1)NCCS(=O)(=O)N1CCN(c2ccc(F)cc2)CC1	·	1	0	·	·
COCCNC(=S)N(CCc1c(C)[nH]c2ccc(C)cc12)Cc1cc(OC)c(OC)c(OC)c1	4	0	4	31*	4
CC(C)C(NC(=O)CN(c1cccc(F)c1)S(C)(=O)=O)C(C)C	-3	0	20	39*	1
CCN(CC)c1ccc(NC(=O)C(NS(=O)(=O)c2cccs2)C(C)C)c(C)c1 (stereo not drawn)	·	0	0	·	·
O=C(Cn1ncc2c(=O)oc3ccccc3c21)NCCN1CCN(c2ccccc2F)CC1	-2	37*	-25	-17	-6
Cc1ccc(Nc2nc(N)nc(CN3CCN(C)CC3)n2)cc1	-1	0	-8	18	-17
SMILES	D2 ag-1	D2 ag-2	D2 PAM-1	D2 antagonist	D2 PAM-2
Cc1ccc(NC(=O)Nc2cc(S(=O)(=O)N(C)C)ccc2C)cc1	-6	-2	-28	37*	-4
CN(C(=O)Nc1ccccc1)C1CCCc2ccccc21 (stereo not drawn)	-5	-1	5	30*	-4
Cc1ccccc1C(=O)Nc1sc2c(c1C(=O)NCc1ccco1)CCC(C(C)(C)C)C2 (stereo not drawn)	·	-2	19	·	·
Cc1cc(C(=O)NC2CCCCC2)c2cc(F)ccc2n1	2	1	-1	31*	26
Cn1c(=O)[nH]c(=O)c2c1ncn2CCN1CCOCC1	-1	0	6	38*	-18
NC(=O)N/N=C/c1cn(CC(=O)Nc2ccc(F)cc2)c2ccccc12	-3	1	-19	-8	-18
CCOc1ccc(S(=O)(=O)N2CCOCC2)cc1NC(=O)CCN1C(=O)NC2(CCCC2)C1=O	-1	·	·	·	-3
O=C(NCCc1nc2ccccc2[nH]1)c1cc([N+](=O)[O-])cc([N+](=O)[O-])c1	14	-1	7	-10	59*
C[C@H]1CCC[C@]2(O[C@@H](CCO)C[C@H](O)[C@H]2O)O1	-4	0	-4	31*	-2
CC(=O)N1N=C(c2cccnc2)OC1c1ccc(C(C)C)cc1 (stereo not drawn)	2	0	27	55*	7
O=C(c1cc([N+](=O)[O-])ccc1Cl)N1CCN(c2ccc([N+](=O)[O-])cc2)CC1	8	0	7	41*	7
COc1ccc(-n2c(=O)c3c(c4cc(OC)ccc4n3C)n(Cc3ccc(F)cc3Cl)c2=O)cc1	·	1	7	·	·
CCC1Oc2nc(SC)nnc2-c2ccccc2N1C(=O)c1ccccc1 (stereo not drawn)	-3	-1	0	34*	-7
O=C(CCNS(=O)(=O)c1cccc2nonc12)NC1CCCCC1	-1	0	-5	31*	-6
c1ccc2c(c1)CCc1c-2nc2ccccc2c1N1CCOCC1	-4	1	-14	37*	-16
C=CCc1ccc(OCCCCN2CC(C)CC(C)C2)c(OC)c1 (stereo not drawn)	-5	0	-16	39*	-6
COc1ccc(NC(=S)NC2CCN(Cc3ccccc3)CC2)cc1OC	1	0	-18	23	-15
CC1CCn2c(nc3cc(C(=O)NCCc4ccccc4)ccc32)C1 (stereo not drawn)	·	0	10	·	·
COc1ccc(-n2nc(C(=O)N(C)C)nc2-c2ccccc2)cc1	9	0	9	31*	0
O=C(O)CSCCc1ccccn1	-2	-1	-19	53*	-4
COc1ccc(NC(=O)C(=O)NCCc2csc(-c3ccc(Cl)cc3)n2)cc1OC	·	-1	0	·	·
Cc1ccccc1/C(N)=N/OC(=O)c1cccs1	?	·	·	·	139*
CCCCN=C(C)C1=C(O)CSC1=O	0	0	5	-2	-1
CN(C)CCOC(c1ccccc1)c1ccccc1 (tested in a mixture with another compound)	-7	-3	7	-10	-15
